# According to article PMC7819943, “Rice protein-binding microarrays: a tool to detect cis-acting elements near promoter regions in rice”:
# Whole data set: some 39,000 sequences, median “fluorescence intensity (a.u.)” near 4,300, cut for the highest 2% near 39,000. The sample holds the highest values, similar sequences and a random draw of the others, so the mix is not that of the screen.
# Biological target: T1, OsSMF1 (Oryza sativa, UniProt Q6ZLB0 1-436)
# T1 sequence: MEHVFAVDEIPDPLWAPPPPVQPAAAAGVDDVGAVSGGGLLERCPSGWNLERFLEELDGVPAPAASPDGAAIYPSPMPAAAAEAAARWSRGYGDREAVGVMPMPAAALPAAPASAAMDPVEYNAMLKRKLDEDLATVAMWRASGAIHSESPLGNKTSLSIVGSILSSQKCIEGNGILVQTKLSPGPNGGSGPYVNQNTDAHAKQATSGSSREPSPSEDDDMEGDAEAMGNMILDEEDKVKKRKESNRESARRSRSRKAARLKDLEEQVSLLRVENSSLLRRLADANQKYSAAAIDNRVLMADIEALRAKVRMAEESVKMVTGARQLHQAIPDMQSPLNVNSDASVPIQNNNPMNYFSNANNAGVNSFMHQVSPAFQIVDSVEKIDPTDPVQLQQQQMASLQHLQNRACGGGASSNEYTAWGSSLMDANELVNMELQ
# Experiment: protein-binding microarray (RPBM); PBS, 2% BSA, 51.3 ng/ul salmon testes DNA, 50 uM zinc acetate, 200 nM TF, 25 C, 1 h; high values mean tight binding
# Settings: protein: recombinant; tags: N-terminal polyhistidine and DsRed monomer fusion (pET32a); chain copies: 2; label: CyDye5-dUTP incorporated in the synthesized complementary strand; 3' TTTTT single-stranded linker to array surface; dsDNA, one strand shown
# How it was run: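 The binding signal is fluorescence intensity per array feature (arbitrary units). Readings came from an Axon 4000B scanner after a washed, 2% BSA-blocked, double-stranded custom Agilent array had been incubated for 1 h at 25 °C with 200 nM protein and 50 µM zinc acetate. The protein was a Ni–NTA-purified transcription factor fused N-terminally to polyhistidine and DsRed, expressed in E. coli BL21-CodonPlus.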
row,Sequence,binding signal
1,ATTAACAATTCAATGGTTCTTGATGTGTTCTACTTAACCTCGGAGTCACCTAGTGCAG,3260 fluorescence intensity (a.u.)
2,GAATGAATTGAAACAGACAATGCACACGCTTAGTCCATGACGGAGTCACCTAGTGCAG,28800 fluorescence intensity (a.u.)
3,CTTTTGGTCTCGCGCCCACTGACACGTGGGTCCCACGCTCCGGAGTCACCTAGTGCAG,6100 fluorescence intensity (a.u.)
4,GCGCAGGCAACCACCCCACCCTTCTTCTCGAAACCTCTTCCGGAGTCACCTAGTGCAG,3290 fluorescence intensity (a.u.)
5,CCCAGCCCACAAAGGAAGCGAGATCACAATTTCTGGGCCGCGGAGTCACCTAGTGCAG,3400 fluorescence intensity (a.u.)
6,AAAGGATGATATTTATTCGATCCTTGTTCGAATGTAGACTCGGAGTCACCTAGTGCAG,55700 fluorescence intensity (a.u.)
7,GAATCTACTGGGCATTTCGTCAAACAGCTCATCTGCGCCCCGGAGTCACCTAGTGCAG,3590 fluorescence intensity (a.u.)
8,GATTGAATCATATCGTATCCTTTGAAATTCCTATGGAATGCGGAGTCACCTAGTGCAG,4120 fluorescence intensity (a.u.)
9,CCTCCTGCTCAGAGGCAGTTCGGTGACGAGCGGGTTGGAGCGGAGTCACCTAGTGCAG,24400 fluorescence intensity (a.u.)
10,TGGAGTAAACGATGAATACATGTTATAATAGTGTAGATTGCGGAGTCACCTAGTGCAG,65100 fluorescence intensity (a.u.)
11,GCGGCTGAATTAATCTCCATCTGGCGAGCATCCACATCCTCGGAGTCACCTAGTGCAG,52300 fluorescence intensity (a.u.)
12,GGTCCCGTCAGGGAAGGACCCCACGTCCTCGGTTCCATTCCGGAGTCACCTAGTGCAG,3910 fluorescence intensity (a.u.)
13,TTGTGACTTGATTTATCATCAAATGTTCTTTAAACATGACCGGAGTCACCTAGTGCAG,3540 fluorescence intensity (a.u.)
14,TAAGTGGACCTATAGGTGCACACGTGGGGAGAGGGGCGTGCGGAGTCACCTAGTGCAG,5690 fluorescence intensity (a.u.)
15,ATTTAATAAAACTTATTTGGTGTTGTAAATGTTGCTAAATCGGAGTCACCTAGTGCAG,26700 fluorescence intensity (a.u.)
16,AAGAGATCCTTGTGTTTCGGAAGAATTTTGGTTGGTGTATCGGAGTCACCTAGTGCAG,23500 fluorescence intensity (a.u.)
17,AAATCCTTGTCTTCCCACGCTGACGCTGCTGTGTCCAGGTCGGAGTCACCTAGTGCAG,4530 fluorescence intensity (a.u.)
18,GTTGACCGTCTACGTGGCATTCCACGTAGGCAGCTCATTTCGGAGTCACCTAGTGCAG,16600 fluorescence intensity (a.u.)
19,TTACTGCTACCTCCACTTCATGTTATAAGTTGTTTTACCTCGGAGTCACCTAGTGCAG,3480 fluorescence intensity (a.u.)
20,CCTCGTCGCCGCGTCACGGCGTCAGCTCGCCGCTCTAGGGCGGAGTCACCTAGTGCAG,4820 fluorescence intensity (a.u.)
21,TATGTCAATACTGTATGCATATATTAACATAAAATATCTCCGGAGTCACCTAGTGCAG,4760 fluorescence intensity (a.u.)
22,GCCGTTGTCCGAAGGTTCAGCATATTGCTGACATATTGCCCGGAGTCACCTAGTGCAG,4940 fluorescence intensity (a.u.)

row,Sequence,binding signal
1,TCTGGACCACATAAACGAGAGAGAGAGAGAAGTCCAAGCCCGGAGTCACCTAGTGCAG,47900 fluorescence intensity (a.u.)
2,AAAGGCCACGCCTTTGCCTCGTCAGTTATCTCTTCGTTTCCGGAGTCACCTAGTGCAG,5220 fluorescence intensity (a.u.)
3,TGCAGTATCTGCCGTTCGTATCGCTGCGTTGAATCTTCCACGGAGTCACCTAGTGCAG,47100 fluorescence intensity (a.u.)
4,TCCCCACCCTCCTCCGCAAGCCACGCCTCTCCCCAAAGTTCGGAGTCACCTAGTGCAG,65500 fluorescence intensity (a.u.)
5,AAAATAAAATTTATTAATAATATTTTATCTATATTTACGACGGAGTCACCTAGTGCAG,30400 fluorescence intensity (a.u.)
6,GTTCCCTTTGTATTTCACACCTTGAGATGGTGACTGATCCCGGAGTCACCTAGTGCAG,3940 fluorescence intensity (a.u.)
7,TGGGTTGAATATGAGCTTGAATATTGGTGGAGTGATACATCGGAGTCACCTAGTGCAG,3240 fluorescence intensity (a.u.)
8,GATGTCTTTAAAGAGGATTATATGAAATTTGAGATGAAATCGGAGTCACCTAGTGCAG,3610 fluorescence intensity (a.u.)
9,CCCATCTACCCACCCTCCGACACGTGGGCCCCACCCCGACCGGAGTCACCTAGTGCAG,11000 fluorescence intensity (a.u.)
10,AGAGGCATGGGAGTCATGTTCAGGGTGATGGGAGATGGAGCGGAGTCACCTAGTGCAG,3260 fluorescence intensity (a.u.)
11,CTTGTCTAGTCCAGGACAACTGGGATGATTGAGCACCAGTCGGAGTCACCTAGTGCAG,3170 fluorescence intensity (a.u.)
12,TCTGCAAGCACCAACGAGAAGCCACAAATGTTCACATCACCGGAGTCACCTAGTGCAG,3610 fluorescence intensity (a.u.)
13,TCTTTTGGTGGTTTCAGAAGCGGTTTTATCCTACGTGACACGGAGTCACCTAGTGCAG,4530 fluorescence intensity (a.u.)
14,ATTGACGCGCCTCGGTATTACCTCACTAGCTGCGTCATTGCGGAGTCACCTAGTGCAG,6460 fluorescence intensity (a.u.)
15,CTCTTCTCCACCTCAACATTTAGCCGGCTTATAGCTACTACGGAGTCACCTAGTGCAG,3960 fluorescence intensity (a.u.)
16,CTCGTGGGGACGACGCTGGTGTCCGTGTACTGCAAGTGCGCGGAGTCACCTAGTGCAG,4060 fluorescence intensity (a.u.)
17,GTCCAATTTAATGCTGACGTTGCTGATGGAATGCCGTGGACGGAGTCACCTAGTGCAG,10500 fluorescence intensity (a.u.)
18,GAATAGAACATGTACAGTGACACATCTGCATTGGAAGCGTCGGAGTCACCTAGTGCAG,7380 fluorescence intensity (a.u.)
19,GATCTCCTTTACACGTGATGTTGACGTGGCGTTTAGGTGGCGGAGTCACCTAGTGCAG,26500 fluorescence intensity (a.u.)
20,CTCCGTGATCGTCATGTCAAGACGCAAAATAAAGAGCAATCGGAGTCACCTAGTGCAG,33400 fluorescence intensity (a.u.)
21,TTGCAAACACAGGAATTACCGTTTGATTGAACCACAGGAACGGAGTCACCTAGTGCAG,12300 fluorescence intensity (a.u.)
